Experimental data as given in PubChem BioAssay (EPA / NIEHS).
Active and inactive are the calls of the source. Rule for the calls: active = hit-call score of the fitted dose curve at least 0.9, where 1 is the maximum; inactive = score below 0.9.

Legend:
[1] = target: Bile acid receptor (Homo sapiens) (UniProt Q96RI1); test: ATG_IR1_CIS: Attagene CIS-FACTORIAL HepG2 Assay for human Nuclear Receptor Subfamily 1 Group H Member 4 (NR1H4), IR1 submotif (AID 2282946); conditions: IR1 reporter transcription, actives raise or lower the signal
Procedure, shortened: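 Transient MRTU transfection, HepG2; 24 h dosing; RNA → RT-PCR → 6-FAM primer extension → HpaI digest → capillary electrophoresis fluorescence. Gain/loss of signal fitted relative to DMSO.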

[2] = ATG_GRE_CIS: Attagene CIS-FACTORIAL HepG2 Assay for human Glucocorticoid Response Elements (GRE) (AID 2282947); conditions: HepG2 GRE cis-reporter, Attagene multiplex mRNA; actives raise or lower the signal
Procedure, shortened: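 Following 24 h chemical exposure of transiently transfected HepG2 cells, total RNA was reverse-transcribed and reporter cDNA amplified, fluorescently labelled and sized by capillary electrophoresis. Signal gain or loss was fitted relative to DMSO vehicle.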

[3] = ATG_ISRE_CIS: Attagene CIS-FACTORIAL HepG2 Assay for human Interferon Regulatory Factor 1 (IRF1) binding to an Interferon-Stimulated Response Element (ISRE) (AID 2282948); conditions: HepG2 ISRE cis-reporter (Attagene), mRNA transcription readout; actives raise or lower the signal
Procedure, shortened: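 Transiently transfected HepG2 cells carrying cis-element reporter units, dosed 24 hours. Reporter mRNA quantified by RT-PCR, fluorescent primer extension, HpaI digestion and capillary electrophoresis. Bidirectional fitting relative to DMSO.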

[4] = ATG_M_32_CIS: Attagene CIS-FACTORIAL HepG2 Assay for M32 Transcription Factor (Internal Marker) (AID 2282949); conditions: HepG2 Attagene cis-factorial M32 reporter, mRNA; actives raise or lower the signal;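 note: background control marker of the multiplexed CIS panel rather than a real target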
Procedure, shortened: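 HepG2 cells transiently transfected with multiplexed cis-regulated reporter units, dosed 24 h. Reporter mRNA quantified by RT-PCR, 6-FAM labelling, HpaI digestion and capillary electrophoresis; bidirectional fit vs DMSO.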

[5] = ATG_M_06_CIS: Attagene CIS-FACTORIAL HepG2 Assay for M06 Transcription Factor (Internal Marker) (AID 2282950); conditions: HepG2 Attagene CIS-FACTORIAL M06 internal marker reporter; actives raise or lower the signal
Procedure, shortened: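 Cells (HepG2, transiently carrying cis-driven reporter units) receive chemical for 24 h before RNA isolation. Reporter cDNA is PCR-amplified, FAM-labelled by primer extension, HpaI-digested and sized on a capillary analyser.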

[6] = target: Hypoxia-inducible factor 1-alpha (Homo sapiens) (UniProt Q16665); test: ATG_HIF1a_CIS: Attagene CIS-FACTORIAL HepG2 Assay for human Hypoxia Inducible Factor 1 (HIF1A) (AID 2282951); conditions: HepG2 Attagene cis-factorial HIF1a reporter transcription; actives raise or lower the signal
Procedure, shortened: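 HepG2 cells transiently transfected with multiple cis-regulated reporter transcription units measure endogenous transcription factor activity. After 24 h exposure, reporter mRNA is quantified by RT-PCR with 6-FAM labelling, HpaI digestion and capillary electrophoresis. Bidirectional fitting against DMSO.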

[7] = target: Hepatocyte nuclear factor 6 (Homo sapiens) (UniProt Q9UBC0); test: ATG_HNF6_CIS: Attagene CIS-FACTORIAL HepG2 Assay for human Hepatocyte Nuclear Factor 6 (HNF6) (AID 2282952); conditions: HepG2 Attagene cis-factorial HNF6 reporter transcription; actives raise or lower the signal
Procedure, shortened: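 Transiently transfected HepG2 cells expressing cis-regulated reporter transcription units were exposed to chemical for 24 h in a 24-well format. Reporter transcript abundance was determined by fluorescence capillary electrophoresis.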

[8] = target: Heat shock factor protein 1 (Homo sapiens) (UniProt Q00613); test: ATG_HSE_CIS: Attagene CIS-FACTORIAL HepG2 Assay for human Heat Shock Transcription Factor 1 (HSE) (AID 2282953); conditions: HepG2 HSE cis-reporter, Attagene RNA transcription; actives raise or lower the signal
Procedure, shortened: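 Liver-derived HepG2 cells carry transiently introduced multiple reporter units governed by cis promoters. Reporter RNA measured 24 h post-dose through reverse transcription, PCR amplification, fluorescent labelling and capillary electrophoresis, normalised to DMSO.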

[9] = ATG_MRE_CIS: Attagene CIS-FACTORIAL HepG2 Assay for human Metal Responsive Element (MRE) (AID 2282954); conditions: HepG2 MRE cis-reporter transcription, Attagene multiplex; actives raise or lower the signal
Procedure, shortened: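 Step one: transfect HepG2 with cis-regulated reporter units. Step two: dose 24 h. Step three: isolate RNA, RT-PCR, 6-FAM label, HpaI digest, capillary electrophoresis. Fit bidirectionally to DMSO.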

[10] = target: Paired box protein Pax-6 (Homo sapiens) (UniProt P26367); test: ATG_Pax6_CIS: Attagene CIS-FACTORIAL HepG2 Assay for human Paired Box 6 (PAX6) (AID 2282956); conditions: HepG2 CIS-FACTORIAL PAX6 reporter transcription, RNA readout; actives raise or lower the signal
Procedure, shortened: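 HepG2 cells transiently transfected with cis-promoter-driven multiplexed reporter units sensing endogenous transcription factor activity; 24 h chemical exposure. Reporter mRNA quantified by RT-PCR, 6-FAM labelling, HpaI digestion and capillary electrophoresis; bidirectional fit versus DMSO baseline.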

[11] = ATG_PXRE_CIS: Attagene CIS-FACTORIAL HepG2 Assay for human Pregnane X Receptor Element (PXRE) (AID 2282957); conditions: HepG2 Attagene CIS-FACTORIAL PXRE reporter, mRNA; actives raise or lower the signal
Procedure, shortened: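 Cis-element reporter mRNA in human hepatoma HepG2 cells is measured 24 h post-dosing by RT-PCR, primer-extension labeling and capillary electrophoresis; gain or loss of signal is fitted relative to DMSO.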

[12] = ATG_PPRE_CIS: Attagene CIS-FACTORIAL HepG2 Assay for human Peroxisome Proliferator-activated Response Element (PPRE) (AID 2282958); conditions: HepG2 PPRE cis-element reporter, Attagene transcription factor profiling; actives raise or lower the signal
Procedure, shortened: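 HepG2 cells are transiently transfected with multiplexed cis-promoter reporter units to report endogenous PPAR activity. After 24 h dosing, reporter mRNA is read by RT-PCR and capillary electrophoresis. Fitting is bidirectional against DMSO.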

[13] = ATG_RORE_CIS: Attagene CIS-FACTORIAL HepG2 Assay for human RAR-related Orphan Receptor Element (RORE) (AID 2282959); conditions: HepG2 Attagene cis-factorial RORE reporter, mRNA; actives raise or lower the signal
Procedure, shortened: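 HepG2 cells carrying transiently transfected cis-regulated reporter units; RORE-driven reporter mRNA quantified 24 h post-dosing by RT-PCR, 6-FAM primer extension, HpaI digestion and capillary electrophoresis. Bidirectional fit versus DMSO.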

[14] = ATG_Sox_CIS: Attagene CIS-FACTORIAL HepG2 Assay for human SRY-box transcription factor (SOX) (AID 2282960); conditions: HepG2 Attagene cis-factorial SOX reporter, mRNA; actives raise or lower the signal
Procedure, shortened: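 HepG2 cells transiently transfected with multiple cis-regulated reporter units, then dosed for 24 h. Reporter mRNA quantified by RT-PCR, fluorescent labelling, HpaI digestion and capillary electrophoresis; bidirectional fit versus DMSO.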

[15] = target: Transcription factor Sp1 (Homo sapiens) (UniProt P08047); test: ATG_Sp1_CIS: Attagene CIS-FACTORIAL HepG2 Assay for human Specificity Protein 1 (Sp1) (AID 2282961); conditions: HepG2 Sp1 cis-reporter transcription, actives raise or lower the signal
Procedure, shortened: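 HepG2 cells transiently transfected with multiplexed cis-regulated reporter constructs, chemical exposure 24 h. Reporter mRNA quantified by RT-PCR with capillary electrophoresis; bidirectional fit relative to DMSO.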

[16] = ATG_SREBP_CIS: Attagene CIS-FACTORIAL HepG2 Assay for human Sterol Regulatory Element Binding (SREBP) (AID 2282962); conditions: HepG2 Attagene cis-factorial SREBP reporter, mRNA; actives raise or lower the signal
Procedure, shortened: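 HepG2 cells transiently transfected with multiplexed cis-promoter reporter units sensing endogenous transcription factors; reporter mRNA measured 24 h after dosing by RT-PCR, 6-FAM labeling, HpaI digestion and capillary electrophoresis. Bidirectional fit versus DMSO.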

[17] = target: Signal transducer and activator of transcription 3 (Homo sapiens) (UniProt P40763); test: ATG_STAT3_CIS: Attagene CIS-FACTORIAL HepG2 Assay for human Signal Transducer and Activator of Transcription 3 (STAT3) (AID 2282963); conditions: HepG2, Attagene cis-factorial STAT3 reporter transcription; actives raise or lower the signal
Procedure, shortened: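 Transcript-level reporter assay. HepG2 transient MRTU transfection, 24 h exposure, fluorescence detection after RT-PCR and CE; DMSO baseline.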

[18] = ATG_TA_CIS: Attagene CIS-FACTORIAL HepG2 Assay for human TA Basal Promoter (AID 2282964); conditions: HepG2 Attagene CIS-factorial TA basal promoter reporter; actives raise or lower the signal
Procedure, shortened: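 Background internal-marker endpoint from a 52-component HepG2 cis-reporter panel. Cells treated 24 h; reporter transcripts quantified via RT-PCR and CE fluorescence against DMSO baseline.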

[19] = ATG_TCF_b_cat_CIS: Attagene CIS-FACTORIAL HepG2 Assay for human T-Cell-Factor with beta-catenin (TCF/b-cat) (AID 2282965); conditions: HepG2 TCF/beta-catenin cis-reporter transcription, actives raise or lower the signal
Procedure, shortened: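 In this cis-format system, transfected HepG2 cells report endogenous transcription factor activity. Readout after 24 h exposure is reporter transcript abundance from RT-PCR and capillary electrophoresis, analysed for gain or loss of signal versus DMSO.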

[20] = ATG_PBREM_CIS: Attagene CIS-FACTORIAL HepG2 Assay for human Phenobarbital-responsive Enhancer Module (PBREM) (AID 2282955); conditions: HepG2 PBREM cis-reporter, Attagene multiplexed transcription; actives raise or lower the signal
Procedure, shortened: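 HepG2 cells transiently transfected with multiple cis-regulated reporter units measure endogenous transcription factor activity; 24 h compound exposure. Reporter mRNA quantified by RT-PCR, fluorescent labelling, HpaI digestion and capillary electrophoresis; bidirectional fit versus DMSO.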

Measured: AC50

Sequence of Paired box protein Pax-6 (Homo sapiens) (P26367 whole entry, looked up): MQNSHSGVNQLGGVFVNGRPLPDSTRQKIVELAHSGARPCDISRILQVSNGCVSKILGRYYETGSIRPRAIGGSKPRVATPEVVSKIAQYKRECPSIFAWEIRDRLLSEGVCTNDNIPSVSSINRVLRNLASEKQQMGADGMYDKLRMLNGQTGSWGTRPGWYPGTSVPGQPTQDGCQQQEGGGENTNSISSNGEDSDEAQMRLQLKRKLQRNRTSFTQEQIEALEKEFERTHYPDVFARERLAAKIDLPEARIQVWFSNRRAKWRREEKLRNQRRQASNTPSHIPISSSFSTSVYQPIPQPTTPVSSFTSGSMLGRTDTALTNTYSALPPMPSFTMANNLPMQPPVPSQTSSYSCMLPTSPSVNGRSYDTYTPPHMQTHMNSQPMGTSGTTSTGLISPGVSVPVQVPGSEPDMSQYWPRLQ
Sequence of Hypoxia-inducible factor 1-alpha (Homo sapiens) (Q16665 whole entry, looked up): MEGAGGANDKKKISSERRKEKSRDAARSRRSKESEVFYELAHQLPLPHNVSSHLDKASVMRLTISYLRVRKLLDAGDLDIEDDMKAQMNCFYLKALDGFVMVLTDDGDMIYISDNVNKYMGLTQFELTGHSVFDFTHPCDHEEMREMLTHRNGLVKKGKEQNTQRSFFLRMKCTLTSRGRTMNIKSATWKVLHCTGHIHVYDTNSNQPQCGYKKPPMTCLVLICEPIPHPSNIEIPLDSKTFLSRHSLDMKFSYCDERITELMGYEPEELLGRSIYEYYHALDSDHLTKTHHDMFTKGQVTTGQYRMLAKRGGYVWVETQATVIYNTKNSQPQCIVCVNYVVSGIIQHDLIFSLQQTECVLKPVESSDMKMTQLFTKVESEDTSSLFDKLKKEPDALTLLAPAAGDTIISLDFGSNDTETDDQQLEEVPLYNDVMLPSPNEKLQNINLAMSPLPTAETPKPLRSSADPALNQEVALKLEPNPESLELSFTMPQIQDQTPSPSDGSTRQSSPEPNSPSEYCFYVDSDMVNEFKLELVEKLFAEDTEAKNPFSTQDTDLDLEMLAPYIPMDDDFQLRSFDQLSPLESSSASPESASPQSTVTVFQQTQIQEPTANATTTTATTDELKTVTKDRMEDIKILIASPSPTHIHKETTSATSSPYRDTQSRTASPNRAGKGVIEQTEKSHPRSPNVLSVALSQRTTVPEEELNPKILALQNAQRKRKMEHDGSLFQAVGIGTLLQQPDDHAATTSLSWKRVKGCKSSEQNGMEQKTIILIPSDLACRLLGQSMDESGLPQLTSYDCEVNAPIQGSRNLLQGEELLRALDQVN
Sequence of Hepatocyte nuclear factor 6 (Homo sapiens) (Q9UBC0 whole entry, looked up): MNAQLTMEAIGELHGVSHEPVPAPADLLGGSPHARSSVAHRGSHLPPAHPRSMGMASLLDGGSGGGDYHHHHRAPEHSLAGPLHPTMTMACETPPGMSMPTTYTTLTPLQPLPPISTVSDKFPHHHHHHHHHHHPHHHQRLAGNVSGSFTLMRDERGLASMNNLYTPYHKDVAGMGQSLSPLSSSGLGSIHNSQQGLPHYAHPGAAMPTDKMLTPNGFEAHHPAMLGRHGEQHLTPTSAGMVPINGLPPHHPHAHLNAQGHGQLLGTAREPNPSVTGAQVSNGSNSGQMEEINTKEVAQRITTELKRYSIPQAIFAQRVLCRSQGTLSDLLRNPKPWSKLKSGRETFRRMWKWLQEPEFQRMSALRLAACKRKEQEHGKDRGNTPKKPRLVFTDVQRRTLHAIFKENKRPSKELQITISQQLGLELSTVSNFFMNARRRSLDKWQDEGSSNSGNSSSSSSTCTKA
Sequence of Transcription factor Sp1 (Homo sapiens) (P08047 whole entry, looked up): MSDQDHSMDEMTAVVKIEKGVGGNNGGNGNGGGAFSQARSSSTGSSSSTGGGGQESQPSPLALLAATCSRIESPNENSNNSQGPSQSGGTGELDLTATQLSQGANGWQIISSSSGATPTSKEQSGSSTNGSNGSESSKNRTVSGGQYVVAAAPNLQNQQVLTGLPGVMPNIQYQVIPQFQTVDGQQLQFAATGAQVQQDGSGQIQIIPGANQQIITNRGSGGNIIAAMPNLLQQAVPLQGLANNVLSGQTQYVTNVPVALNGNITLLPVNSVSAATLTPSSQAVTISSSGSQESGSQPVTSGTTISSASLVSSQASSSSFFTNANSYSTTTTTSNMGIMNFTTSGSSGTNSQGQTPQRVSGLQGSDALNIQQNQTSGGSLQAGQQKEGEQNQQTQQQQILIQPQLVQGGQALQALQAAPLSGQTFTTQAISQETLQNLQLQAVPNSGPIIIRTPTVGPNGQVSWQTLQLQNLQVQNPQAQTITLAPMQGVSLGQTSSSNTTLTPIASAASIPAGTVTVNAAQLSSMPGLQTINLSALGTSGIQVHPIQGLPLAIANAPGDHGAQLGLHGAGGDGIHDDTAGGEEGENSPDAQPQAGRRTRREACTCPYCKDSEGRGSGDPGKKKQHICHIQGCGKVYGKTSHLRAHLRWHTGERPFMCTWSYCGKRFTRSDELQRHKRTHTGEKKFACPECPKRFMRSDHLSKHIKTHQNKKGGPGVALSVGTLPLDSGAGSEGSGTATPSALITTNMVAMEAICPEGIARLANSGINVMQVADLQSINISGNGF
Sequence of Heat shock factor protein 1 (Homo sapiens) (Q00613 whole entry, looked up): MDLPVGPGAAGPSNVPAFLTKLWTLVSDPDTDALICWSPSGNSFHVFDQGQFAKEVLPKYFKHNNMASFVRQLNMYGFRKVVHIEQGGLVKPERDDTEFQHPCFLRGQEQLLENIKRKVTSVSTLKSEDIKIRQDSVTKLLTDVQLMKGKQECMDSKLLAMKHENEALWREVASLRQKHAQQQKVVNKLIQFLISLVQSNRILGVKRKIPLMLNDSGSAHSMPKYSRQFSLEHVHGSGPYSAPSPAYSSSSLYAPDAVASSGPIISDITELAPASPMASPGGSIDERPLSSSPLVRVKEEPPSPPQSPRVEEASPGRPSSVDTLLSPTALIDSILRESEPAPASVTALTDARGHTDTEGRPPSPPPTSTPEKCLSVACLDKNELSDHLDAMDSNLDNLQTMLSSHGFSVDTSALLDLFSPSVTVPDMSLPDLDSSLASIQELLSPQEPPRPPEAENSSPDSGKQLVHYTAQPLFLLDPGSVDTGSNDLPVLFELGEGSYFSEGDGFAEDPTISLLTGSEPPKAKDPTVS
Sequence of Bile acid receptor (Homo sapiens) (Q96RI1 whole entry, looked up): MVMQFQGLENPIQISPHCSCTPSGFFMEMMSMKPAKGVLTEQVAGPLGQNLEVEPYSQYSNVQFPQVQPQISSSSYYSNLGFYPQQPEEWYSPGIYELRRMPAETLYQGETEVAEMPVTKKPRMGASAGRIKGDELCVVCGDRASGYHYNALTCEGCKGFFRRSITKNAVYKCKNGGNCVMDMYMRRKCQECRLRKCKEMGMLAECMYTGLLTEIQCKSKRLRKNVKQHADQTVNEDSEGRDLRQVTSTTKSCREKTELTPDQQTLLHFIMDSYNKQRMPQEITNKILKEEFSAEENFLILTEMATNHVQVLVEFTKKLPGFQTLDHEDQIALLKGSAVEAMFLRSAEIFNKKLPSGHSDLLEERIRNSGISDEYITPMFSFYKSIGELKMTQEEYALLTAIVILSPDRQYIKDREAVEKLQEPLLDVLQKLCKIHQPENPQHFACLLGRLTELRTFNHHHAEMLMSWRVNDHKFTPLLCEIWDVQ
Sequence of Signal transducer and activator of transcription 3 (Homo sapiens) (P40763 whole entry, looked up): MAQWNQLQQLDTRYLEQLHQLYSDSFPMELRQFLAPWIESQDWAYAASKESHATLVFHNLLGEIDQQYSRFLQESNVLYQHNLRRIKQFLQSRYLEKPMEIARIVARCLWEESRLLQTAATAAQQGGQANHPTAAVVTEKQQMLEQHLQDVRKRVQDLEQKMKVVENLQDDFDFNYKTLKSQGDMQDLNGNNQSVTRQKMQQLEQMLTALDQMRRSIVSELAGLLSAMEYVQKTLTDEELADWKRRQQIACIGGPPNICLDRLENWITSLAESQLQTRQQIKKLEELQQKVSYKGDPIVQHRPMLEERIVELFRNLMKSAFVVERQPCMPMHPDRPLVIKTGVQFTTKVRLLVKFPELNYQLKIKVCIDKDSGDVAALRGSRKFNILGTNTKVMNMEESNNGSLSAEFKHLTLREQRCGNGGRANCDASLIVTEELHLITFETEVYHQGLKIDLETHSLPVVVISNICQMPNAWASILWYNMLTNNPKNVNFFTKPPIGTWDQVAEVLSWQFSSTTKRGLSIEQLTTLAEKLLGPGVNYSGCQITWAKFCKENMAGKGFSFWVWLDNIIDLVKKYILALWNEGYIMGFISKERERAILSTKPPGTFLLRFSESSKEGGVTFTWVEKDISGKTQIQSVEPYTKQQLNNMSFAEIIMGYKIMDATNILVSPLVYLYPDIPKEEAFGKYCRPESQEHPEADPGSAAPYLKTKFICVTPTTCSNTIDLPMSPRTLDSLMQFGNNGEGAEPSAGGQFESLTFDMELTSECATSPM

OCCCCC(O)CO (stereo not given)
inactive: [1] | [2] | [3] | [4] | [5] | [7] | [8] | [9] | [10] | [11] | [12] | [13] | [14] | [15] | [16] | [17] | [18] | [19]
active: [6] 23.2 µM

CC(C)C[C@H](NC(=O)OCC1c2ccccc2-c2ccccc21)C(=O)O
active: [11] 28.2 µM | [12] 14.7 µM | [16] 69.1 µM
inactive: [1] | [2] | [3] | [4] | [5] | [6] | [7] | [9] | [20] | [10] | [13] | [14] | [15] | [17] | [18] | [19]

CCOC(=O)CC(C)O (stereo not given)
inactive: [1] | [2] | [3] | [4] | [5] | [6] | [7] | [8] | [20] | [10] | [11] | [12] | [13] | [14] | [15] | [17] | [18] | [19]

Cc1cc(C)nc(NS(=O)(=O)c2ccc(N)cc2)n1
inactive: [1] | [2] | [3] | [4] | [5] | [6] | [7] | [8] | [9] | [10] | [12] | [14] | [15] | [16] | [17] | [18] | [19]
active: [11] 46.5 µM

CC1(C)C2=CCCC(C)(C)[C@]23CC[C@H]1C3
inactive: [1] | [2] | [3] | [4] | [5] | [6] | [7] | [8] | [20] | [10] | [14] | [15] | [18] | [19]
active: [11] 1.49 µM | [16] 53.2 µM

CCCCCCCCN1CCCC1=O
active: [6] 147 µM | [10] 144 µM | [17] 168 µM
inactive: [1] | [2] | [3] | [4] | [5] | [7] | [8] | [20] | [13] | [14] | [15] | [16] | [18] | [19]

CCCCN(CCCC)C(=O)N(CCCC)CCCC
active: [1] 24.5 µM | [2] 48.3 µM | [6] 54.8 µM | [7] 53.7 µM | [8] 52.2 µM | [9] 8.86 µM | [10] 37.2 µM | [11] 0.753 µM | [12] 61 µM | [14] 52.2 µM | [15] 46.8 µM | [16] 54.6 µM | [18] 25.5 µM | [19] 60.6 µM
inactive: [3] | [4] | [5] | [13]
